Source: PubChem BioAssay AID2314 (National Center for Advancing Translational Sciences (NCATS), 2010)
Among all 300,000 compounds or so, about 37,000 (12%) were called active. This is one part of a sample in which actives are shown more often than they occur. Values without a mark were called inactive. Rule as the data show it: active = max response mostly above about 13% (no sharp cut-off); inactive = mostly below about 14%.

Test: Cycloheximide Counterscreen for Small Molecule Inhibitors of Shiga Toxin; also: read at 38.3 µM for the half of the compounds with a filed dose; 0% is about no effect
Details: cell reporter, cycloheximide protein synthesis inhibition counterscreen; stronger effect = higher value

Compound	max response
Cc1nc2ccccc2c2oc(C(=O)NCC3CCCO3)cc12 (configuration not stated)	-1.07%
Cc1cc(S(=O)(=O)N2CCOCC2)ccc1OCC(=O)Nc1cccc(C(F)(F)F)c1	-3.96%
NC(=O)CC(NC(=O)Cc1cccc2ccccc12)c1ccc(NCc2cc(F)ccc2F)c([N+](=O)[O-])c1 (configuration not stated)	-1.72%
Cc1cc(C)c(NC(=O)CN2CCCCCC2)c(C)c1	34.2% (active)
COc1ccc(C(=O)Nc2ncc3c(n2)-c2ccccc2CC3)cc1	1.82%
O=C(c1cc(COc2cccc(C(F)(F)F)c2)on1)N1CCSCC1	-0.615%
Cc1ccc2[nH]cc(CCNC(=O)c3ccc([N+](=O)[O-])cc3)c2c1	0.0509%
Cc1nc(NC(=O)C2CCCCC2)sc1C	40.1% (active)
COc1ccc(C(=O)O/N=C(\N)Cc2ccc(Cl)cc2Cl)cc1OC	4.82%
Cn1cccc1/C=N/NC(=O)CNc1cccc2ccccc12	4.6%
CC(C)C(NS(=O)(=O)c1ccc(-c2ccc(Br)cc2)cc1)C(=O)O (configuration not stated)	7.4%
CCOc1cc(/C=N/O)ccc1OCc1ccccc1F	30.7% (active)
COC(=O)C1=C(Nc2ccc(C)cc2)C=C(C)C(C(=O)OC)C1c1ccc(F)cc1 (configuration not stated)	10.3%
O=C(C1CCCO1)N1CCN(S(=O)(=O)c2ccc(Br)cc2)CC1 (configuration not stated)	-1.38%
Cc1c(C(=O)Nc2cccc(Cl)c2)cn2c(nc3ccccc32)c1C#N	-2.2%
Cc1ccc(S(=O)(=O)N2CCCC(C(=O)N3CCN(C)CC3)C2)cc1 (configuration not stated)	6.16%
COC(=O)c1ccc(NC(=O)CSc2nc(N)c(NC(=O)c3ccc(Br)o3)c(=O)[nH]2)cc1	9.86%
C=CCN(c1ccc(C(=O)Nc2cc(C)cc(C)c2)cc1)S(C)(=O)=O	12.7% (active)
CC(C)CNC(=S)NC(=O)c1ccc(Cl)cc1	34.2% (active)
COC(=O)c1cc2c(ccn2C)n1C	-8.1%
Cc1ccccc1CN(c1ccc(C(=O)NCC2CCCO2)cc1)S(C)(=O)=O (configuration not stated)	-5.23%
C/C(=N\Nc1cccc(C(=O)O)c1)c1ccc2c(c1)Nc1ccccc1S2	31.5% (active)
Cc1ccc(C)c(N2CCN(C(=O)CCCCCn3c(=S)[nH]c4ccc(N5CCOCC5)cc4c3=O)CC2)c1	9.94%

Compound	max response
O=C(NC1CCCC1)C(NS(=O)(=O)c1ccc(Br)s1)c1ccccc1 (configuration not stated)	7.24%
CCC1=Nc2cc(C(=O)NCCN3CCCC3)ccc2Sc2ccc(C)cc21	14.2%
O=C(COC(=O)/C=C/c1ccc2c(c1)OCO2)NC1CCS(=O)(=O)C1 (configuration not stated)	2.81%
COc1ccc(C(=O)NC2CC(C)(C)NC(C)(C)C2)cc1OC	-1.7%
Cc1cccc(NC(=O)c2ccc([N+](=O)[O-])o2)c1	29.4% (active)
Cc1cccc(NC(=O)/C(=C\c2ccco2)NC(=O)c2ccccc2)c1	11.3%
COc1ccc(CCNc2nc(-c3cccc(NC(C)=O)c3)cs2)cc1OC	10.5%
O=C(N/N=C/c1ccccn1)C12CC3CC(CC(C3)C1)C2	14.7% (active)
CS(=O)(=O)N(CC(=O)N1CCN(Cc2ccccc2)CC1)c1ccc2c(c1)OCCO2	-2.95%
CCOCCOC(=O)C1=C(C)NC(=O)NC1c1ccc2c(c1)OCO2 (configuration not stated)	-1.93%
Cc1[nH]c2ccccc2c1C(=O)COC(=O)C(C)C	17.9% (active)
CC(C)c1cc(NCc2ccccn2)n2c(nc3ccccc32)c1C#N	9.39%
O=C(O)C1CC=CCC1C(=O)NCCc1ccccc1 (configuration not stated)	-2.55%
O=C(Cn1ncc2c3ccccc3n(Cc3ccccc3)c2c1=O)NCc1ccccn1	-1.24%
Cc1cc(S(=O)(=O)Nc2ccc(C(=O)NCC(c3ccco3)N3CCCC3)cc2)ccc1F (configuration not stated)	0.909%
COc1ccc(NC(=O)c2ccc(OC)cc2)cc1	45.1% (active)
COCCN1C(=O)C(=O)/C(=C(/O)c2ccc(S(=O)(=O)N3CCOCC3)cc2)C1c1ccc(OC)c(OC)c1 (configuration not stated)	-0.449%
Cc1ccc(-c2nnc(-c3ccc(NC(=O)c4cccs4)cc3)o2)cc1	-3.98%
O=c1o[nH]c(-c2ccccc2)c1N=Nc1c(F)cccc1Cl	6.23%
Cc1cc(NC(=O)COc2ccc(Cl)cc2Cl)n(CCC#N)n1	43.5% (active)
COc1cccc(NC(=O)c2ccccc2N(Cc2ccccc2)S(C)(=O)=O)c1	1.56%
CCc1nc2cccnc2n1-c1ccc(C(=O)O)cc1	-1.63%
Cc1nn(-c2ncc(C(F)(F)F)cc2Cl)c(=O)n1-c1ccccc1	0.461%

Compound	max response
CCc1ccc(C2C(C#N)=C(N)N(N3CCOCC3)C3=C2C(=O)CC(C)(C)C3)s1 (configuration not stated)	-4.64%
COCCNC(=O)COc1ccc(N(C)S(=O)(=O)c2ccc3ccccc3c2)cc1	-5.19%
Cc1cc2oc(=O)cc(CN3CCN(Cc4ccccc4)CC3)c2cc1C	1.14%
COc1ccc(C2Nc3ccccc3C(=O)N2c2ccc(F)cc2)cc1Cn1nnc2ccccc21 (configuration not stated)	2.31%
CCOc1ccc(NC(=O)CCCCCN2C(=O)[C@@H]3Cc4ccccc4CN3C2=O)cc1	6.74%
N#Cc1c2c(c(N3CCN(CCO)CC3)n3c1nc1ccccc13)CCCC2	-2.13%
Cc1cc(C(C)(C)C)n2nc(C)c(-c3ccccc3)c2n1	-2.81%
Cc1cccc(C(=O)N2CCCN(C(=O)c3cccc(C)c3)CC2)c1	-1.57%
Cc1ccc(/C=N/NC(=O)COc2ccccc2-c2ccccc2)cc1	-1.02%
C=CCNc1ncnc2ccc(Br)cc12	-5.1%
Nc1nc(SCC(=O)NCCN2CCOCC2)nc2sc3c(c12)CCC3	-2.27%
NC(=O)NC(=O)CSc1nc2cc([N+](=O)[O-])ccc2n1-c1cccc(C(F)(F)F)c1	-1.36%
COc1ccccc1NC(=O)C1=C(C)NC(=O)NC1c1ccc(C)s1 (configuration not stated)	-3.68%
CC(Sc1nnc2c(n1)C1CCC2(C)C1(C)C)C(=O)Nc1ccccc1 (configuration not stated)	-1.8%
COc1ccc(NC(=O)CCn2ccnc2)c(OC)c1	-2.17%
CC(C)c1cc(C(N)=O)c(NC(=O)c2cccc(COc3ccc(Br)cc3)c2)s1	142% (active)
CC(C)CC(=O)NC(=S)Nc1ccc(F)cc1F	23.2% (active)
CCCc1nnc(SCC(=O)Nc2ccc(C(=O)OCC)cc2)o1	3.14%
Cc1cc2cc3c(cc2nc1SCC(=O)Nc1c(C)cccc1C)CCC3	0.976%
O/N=C(\C[n+]1ccccc1)c1ccc(Br)cc1	-6.18%
COc1ccccc1N1CCN(/N=C/c2ccc(O)cc2O)CC1	20% (active)
COCCCn1c2nc3ccccc3nc2c2c(=O)n(Cc3ccc(Cl)cc3)c(C)nc21	1.89%
COc1ccc(OC)c(NC(=O)c2ccc3c(c2)CCN3S(C)(=O)=O)c1	-0.802%

Compound	max response
CC(=O)c1sc(N/N=C/c2ccc(C(C)C)cc2)nc1C	43% (active)
CCOc1ccc(NC(=O)Nc2cc(C)on2)cc1	43.6% (active)
Cc1cc(=O)oc2cc(OCCC[n+]3ccccc3)ccc12	1.33%
COCc1ccc(CN2CCC(Oc3ccc(C(=O)NCc4ccccn4)cc3)CC2)o1	17.2%
Cc1nc(N2CCOCC2)nc2c1CCCC2	9.25%
CNC(=O)COC(=O)c1cc(-c2ccc(OC)cc2)nc2ccccc12	10.9%
CN(C)Cc1c(O)ccc2c(=O)c(-c3ccccc3Cl)coc12	1.67%
O=C(Nc1ccccc1)c1cc2ccccc2[nH]1	42.1% (active)
Cc1cccc(NC(=O)c2nc[nH]c2C(=O)NCC(=O)OCc2ccccc2)c1	1.03%
COc1ccc(Cc2nc3ccc(C(=O)N4CCC(N(C)C)C4)cc3o2)cc1 (configuration not stated)	7.38%
O=C(c1cccc(Cl)c1)N1CCN(Cc2ccccc2)CC1	1.6%
Cc1cccc(CC(=O)N2CCN=C2SCc2ccc([N+](=O)[O-])cc2)c1	-3.02%
CCOC(=O)N1CCN(Cc2nc3cc(NC(=O)CC)ccc3n2CC)CC1	-2.89%
COc1cccc(CNC(=O)CCCC(=O)Nc2cccc([N+](=O)[O-])c2)c1	-3.22%
Cc1cnc(C(=O)N2CCCC(C(=O)c3ccc(C(F)(F)F)cc3)C2)cn1 (configuration not stated)	-6.02%
Cc1sc2ncn(CC(=O)NCCCC(=O)N(C)Cc3ccccc3)c(=O)c2c1C	0.104%
CCOC(=O)c1cc(C)sc1NC(=O)C1CCC1	6.29%
CCn1c(=O)c([N+](=O)[O-])c(NCc2ccc3c(c2)OCO3)c2ccccc21	-2.03%
COCC1CCN(C(=O)C2CCC(=O)N(CC3CCCCC3)C2)CC1 (configuration not stated)	-2.01%
CC(C)(C)n1ncc2c(=O)n(Cc3ccc(Cl)cc3)cnc21	11.3%
Cc1ccc(NS(=O)(=O)c2c(C)[nH]c(C)c2C(=O)N2CCCCC2)c(C)c1	18%
COc1ccc(N(C(=O)c2snc(C(N)=O)c2N)C(C(=O)NC2CCCC2)c2ccco2)cc1OC (configuration not stated)	-2.38%
CC(C)(C)NC(=O)c1cccc(NC(=O)Cc2ccc(Br)cc2)c1	-3.99%

Compound	max response
Cc1cc(NC(=O)Nc2ccccc2[N+](=O)[O-])no1	16.1% (active)
Cc1nc2cc(NC(=O)NC3CC3)ccc2n1C	20.8% (active)
CCOC(=O)C1=C(C)OC(N)=C(C#N)C1c1cncc(-c2ccc(F)cc2)c1 (configuration not stated)	-4.52%
O=C(NCCCNc1ccc([N+](=O)[O-])cc1Cl)c1ccccc1F	11.2%
Cc1cccn2c(=O)c(C=O)c(Nc3ccc(S(N)(=O)=O)cc3)nc12	-2.14%
COc1ccc(C(CNC(=O)COc2ccc([N+](=O)[O-])cc2)N2CCCCC2)cc1 (configuration not stated)	-2.15%
COc1cccc(C(=O)Nc2nc3ccc(S(C)(=O)=O)cc3s2)c1	33.2% (active)
COc1cc(C)cc(CN2CCC(Cc3ccccc3)CC2)c1O	-8.91%
Cc1cc(C)nc(SC2CCCCC2NS(=O)(=O)c2ccc(Cl)cc2)n1 (configuration not stated)	-1.57%
CC(NCCc1ccc(S(N)(=O)=O)cc1)C(=O)NCc1ccccc1 (configuration not stated)	2.64%
COc1ccc(COCCN2CCN(S(=O)(=O)c3ccccc3)CCC2=O)cc1	-3.54%
CSc1cccc(NC(=O)C2CCCN2S(=O)(=O)c2ccc3c(c2)CCC(=O)N3)c1 (configuration not stated)	25.7% (active)
Cc1cc(-c2csc(N)n2)c(C)n1-c1ccccc1	28.2%
O=C(Nc1ccc(N2CCN(C(=O)c3ccccc3)CC2)c(Cl)c1)c1ncn[nH]1	-0.606%
Cc1c(Cl)cccc1NC(=S)NCC(O)c1ccccc1 (configuration not stated)	7.6%
Cc1cccc(NC(=O)Nc2ccc(OCc3ccccc3)cc2)n1	-4.06%
CCN(CC)S(=O)(=O)c1ccc(NC(=O)CN(c2cccc(F)c2)S(C)(=O)=O)cc1	-1.18%
Cc1ccc(Cn2c(SCC(=O)N/N=C/c3ccccc3OCC(=O)O)nc3ccccc32)cc1	3.56%
C/C(=N/NC(=O)c1ccc(Br)o1)c1ccc(C)o1	78.1% (active)
COc1ccc(C(=O)CC(=O)C(=O)Nc2cc([N+](=O)[O-])ccc2OC)cc1	-2.37%
